Assay [1] deals with T1, Mitogen-activated protein kinase kinase kinase 7 (Homo sapiens) (UniProt O43318).
T1 sequence (whole entry): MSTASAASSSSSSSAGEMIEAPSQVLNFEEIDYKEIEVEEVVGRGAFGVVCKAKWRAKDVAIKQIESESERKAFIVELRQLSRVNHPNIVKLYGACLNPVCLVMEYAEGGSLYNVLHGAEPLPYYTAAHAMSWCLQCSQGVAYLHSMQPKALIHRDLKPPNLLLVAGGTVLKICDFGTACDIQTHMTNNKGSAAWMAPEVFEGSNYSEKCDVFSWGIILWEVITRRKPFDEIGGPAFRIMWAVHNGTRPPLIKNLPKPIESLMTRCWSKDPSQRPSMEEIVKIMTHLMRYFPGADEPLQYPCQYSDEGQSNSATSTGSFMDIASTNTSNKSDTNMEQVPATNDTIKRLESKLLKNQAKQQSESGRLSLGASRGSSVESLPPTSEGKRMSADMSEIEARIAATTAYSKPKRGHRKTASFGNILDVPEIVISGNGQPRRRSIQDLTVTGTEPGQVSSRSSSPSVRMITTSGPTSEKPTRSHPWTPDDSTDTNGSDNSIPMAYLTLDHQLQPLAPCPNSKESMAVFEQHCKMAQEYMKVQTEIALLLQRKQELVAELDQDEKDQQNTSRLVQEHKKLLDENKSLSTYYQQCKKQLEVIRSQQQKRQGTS
As to conditions: at 10 µM.

Assay [2] deals with T2, Serine/threonine-protein kinase TAO1 (Homo sapiens) (UniProt Q7L7X3).
T2 sequence (whole entry): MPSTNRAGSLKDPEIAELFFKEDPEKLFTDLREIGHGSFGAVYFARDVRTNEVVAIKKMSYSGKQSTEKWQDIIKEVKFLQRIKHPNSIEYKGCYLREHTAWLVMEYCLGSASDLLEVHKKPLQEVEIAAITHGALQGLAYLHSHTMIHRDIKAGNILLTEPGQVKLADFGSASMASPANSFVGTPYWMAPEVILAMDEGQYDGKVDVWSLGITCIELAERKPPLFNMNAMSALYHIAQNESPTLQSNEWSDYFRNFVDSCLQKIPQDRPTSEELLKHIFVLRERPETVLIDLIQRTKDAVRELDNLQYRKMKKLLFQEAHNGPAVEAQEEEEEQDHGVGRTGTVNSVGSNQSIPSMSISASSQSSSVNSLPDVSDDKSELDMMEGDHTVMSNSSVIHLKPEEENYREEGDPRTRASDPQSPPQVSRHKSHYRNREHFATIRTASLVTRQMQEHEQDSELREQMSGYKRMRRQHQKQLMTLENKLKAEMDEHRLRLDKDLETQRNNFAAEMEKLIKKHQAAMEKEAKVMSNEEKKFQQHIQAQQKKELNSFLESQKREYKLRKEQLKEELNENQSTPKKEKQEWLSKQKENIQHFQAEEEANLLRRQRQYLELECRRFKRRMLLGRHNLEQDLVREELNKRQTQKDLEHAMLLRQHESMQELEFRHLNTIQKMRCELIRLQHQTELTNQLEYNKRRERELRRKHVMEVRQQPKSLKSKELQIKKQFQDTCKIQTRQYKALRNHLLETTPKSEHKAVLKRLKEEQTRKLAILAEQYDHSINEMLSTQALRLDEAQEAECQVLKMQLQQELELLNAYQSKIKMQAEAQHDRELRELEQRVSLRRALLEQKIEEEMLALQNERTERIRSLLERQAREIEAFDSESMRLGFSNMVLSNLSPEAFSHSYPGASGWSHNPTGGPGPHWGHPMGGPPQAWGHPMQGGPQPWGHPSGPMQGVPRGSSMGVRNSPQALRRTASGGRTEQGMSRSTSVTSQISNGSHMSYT
As to conditions: at 1 µM.

In assay [3] the target is T2, Serine/threonine-protein kinase TAO1 (Homo sapiens). As to conditions: at 10 µM.
The target of assay [4] is T3, Serine/threonine-protein kinase TBK1 (Homo sapiens) (UniProt Q9UHD2).
T3 sequence (whole entry): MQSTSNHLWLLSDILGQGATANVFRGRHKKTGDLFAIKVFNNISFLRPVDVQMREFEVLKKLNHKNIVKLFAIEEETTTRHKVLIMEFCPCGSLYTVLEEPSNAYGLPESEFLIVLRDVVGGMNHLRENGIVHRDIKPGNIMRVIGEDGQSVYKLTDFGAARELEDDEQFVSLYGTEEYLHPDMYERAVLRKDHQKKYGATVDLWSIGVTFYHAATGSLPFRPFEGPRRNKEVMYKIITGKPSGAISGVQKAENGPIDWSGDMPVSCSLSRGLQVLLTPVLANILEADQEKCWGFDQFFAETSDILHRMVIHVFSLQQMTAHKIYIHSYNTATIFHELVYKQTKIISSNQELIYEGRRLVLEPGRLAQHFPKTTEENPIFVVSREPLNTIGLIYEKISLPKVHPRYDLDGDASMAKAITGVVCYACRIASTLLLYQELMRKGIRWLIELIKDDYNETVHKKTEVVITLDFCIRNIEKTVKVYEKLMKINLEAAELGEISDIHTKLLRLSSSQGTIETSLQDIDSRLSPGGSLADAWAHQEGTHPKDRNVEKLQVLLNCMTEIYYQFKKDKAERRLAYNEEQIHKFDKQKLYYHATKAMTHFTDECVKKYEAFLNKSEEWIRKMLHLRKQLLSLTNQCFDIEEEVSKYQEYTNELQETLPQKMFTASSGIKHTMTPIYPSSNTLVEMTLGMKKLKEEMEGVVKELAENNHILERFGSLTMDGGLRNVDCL
As to conditions: at 1 µM.

Assay [5] concerns the target T3, Serine/threonine-protein kinase TBK1 (Homo sapiens). As to conditions: at 10 µM.
The target in assay [6] is T4, Inhibitor of nuclear factor kappa-B kinase subunit alpha (Homo sapiens) (UniProt O15111).
T4 sequence (whole entry): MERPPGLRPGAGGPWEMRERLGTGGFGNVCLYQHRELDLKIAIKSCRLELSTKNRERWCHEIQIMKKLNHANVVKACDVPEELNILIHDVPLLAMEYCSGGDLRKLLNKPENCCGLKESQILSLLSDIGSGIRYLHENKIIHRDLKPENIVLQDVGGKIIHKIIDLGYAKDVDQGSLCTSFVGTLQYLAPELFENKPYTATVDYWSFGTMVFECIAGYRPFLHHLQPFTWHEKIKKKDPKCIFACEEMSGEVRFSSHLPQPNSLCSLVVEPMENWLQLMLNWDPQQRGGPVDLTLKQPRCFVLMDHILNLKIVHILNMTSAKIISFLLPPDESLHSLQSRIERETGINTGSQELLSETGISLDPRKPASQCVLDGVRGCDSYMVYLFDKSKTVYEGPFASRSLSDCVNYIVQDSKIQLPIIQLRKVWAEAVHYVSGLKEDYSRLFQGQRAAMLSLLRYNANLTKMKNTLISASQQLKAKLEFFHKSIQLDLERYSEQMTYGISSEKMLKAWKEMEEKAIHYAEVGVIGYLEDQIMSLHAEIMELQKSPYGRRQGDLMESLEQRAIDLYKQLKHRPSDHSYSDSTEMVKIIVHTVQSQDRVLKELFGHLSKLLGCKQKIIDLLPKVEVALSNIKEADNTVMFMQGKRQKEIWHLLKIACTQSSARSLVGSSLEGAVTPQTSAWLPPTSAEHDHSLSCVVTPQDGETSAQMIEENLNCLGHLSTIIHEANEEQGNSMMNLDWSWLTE
As to conditions: at 1 µM.

Assay [7] addresses T4, Inhibitor of nuclear factor kappa-B kinase subunit alpha (Homo sapiens). As to conditions: at 10 µM.
The target in assay [8] is T5, Inhibitor of nuclear factor kappa-B kinase subunit beta (Homo sapiens) (UniProt O14920).
T5 sequence (whole entry): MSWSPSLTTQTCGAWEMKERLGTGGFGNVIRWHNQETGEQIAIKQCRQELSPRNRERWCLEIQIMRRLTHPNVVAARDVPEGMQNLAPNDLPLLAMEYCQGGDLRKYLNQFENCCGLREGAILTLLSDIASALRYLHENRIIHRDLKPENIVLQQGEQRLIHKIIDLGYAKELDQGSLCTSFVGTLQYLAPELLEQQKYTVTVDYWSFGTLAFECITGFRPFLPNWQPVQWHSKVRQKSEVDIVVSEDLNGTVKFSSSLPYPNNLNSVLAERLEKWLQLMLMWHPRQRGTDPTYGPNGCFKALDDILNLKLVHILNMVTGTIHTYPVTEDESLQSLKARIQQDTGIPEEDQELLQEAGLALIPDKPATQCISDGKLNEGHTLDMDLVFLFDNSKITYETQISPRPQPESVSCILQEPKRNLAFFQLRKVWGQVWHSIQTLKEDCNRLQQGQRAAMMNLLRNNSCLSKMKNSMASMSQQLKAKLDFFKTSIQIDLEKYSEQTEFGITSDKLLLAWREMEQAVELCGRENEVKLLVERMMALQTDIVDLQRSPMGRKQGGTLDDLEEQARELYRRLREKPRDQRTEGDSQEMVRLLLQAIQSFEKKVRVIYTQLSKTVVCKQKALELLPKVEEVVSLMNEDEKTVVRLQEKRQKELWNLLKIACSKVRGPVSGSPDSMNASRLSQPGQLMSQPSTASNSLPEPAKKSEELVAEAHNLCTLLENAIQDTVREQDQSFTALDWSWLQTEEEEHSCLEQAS
As to conditions: at 1 µM.

Assay [9] addresses T5, Inhibitor of nuclear factor kappa-B kinase subunit beta (Homo sapiens). As to conditions: at 10 µM.
The target of assay [10] is T6, Serine/threonine-protein kinase TAO2 (Homo sapiens) (UniProt Q9UL54).
T6 sequence (whole entry): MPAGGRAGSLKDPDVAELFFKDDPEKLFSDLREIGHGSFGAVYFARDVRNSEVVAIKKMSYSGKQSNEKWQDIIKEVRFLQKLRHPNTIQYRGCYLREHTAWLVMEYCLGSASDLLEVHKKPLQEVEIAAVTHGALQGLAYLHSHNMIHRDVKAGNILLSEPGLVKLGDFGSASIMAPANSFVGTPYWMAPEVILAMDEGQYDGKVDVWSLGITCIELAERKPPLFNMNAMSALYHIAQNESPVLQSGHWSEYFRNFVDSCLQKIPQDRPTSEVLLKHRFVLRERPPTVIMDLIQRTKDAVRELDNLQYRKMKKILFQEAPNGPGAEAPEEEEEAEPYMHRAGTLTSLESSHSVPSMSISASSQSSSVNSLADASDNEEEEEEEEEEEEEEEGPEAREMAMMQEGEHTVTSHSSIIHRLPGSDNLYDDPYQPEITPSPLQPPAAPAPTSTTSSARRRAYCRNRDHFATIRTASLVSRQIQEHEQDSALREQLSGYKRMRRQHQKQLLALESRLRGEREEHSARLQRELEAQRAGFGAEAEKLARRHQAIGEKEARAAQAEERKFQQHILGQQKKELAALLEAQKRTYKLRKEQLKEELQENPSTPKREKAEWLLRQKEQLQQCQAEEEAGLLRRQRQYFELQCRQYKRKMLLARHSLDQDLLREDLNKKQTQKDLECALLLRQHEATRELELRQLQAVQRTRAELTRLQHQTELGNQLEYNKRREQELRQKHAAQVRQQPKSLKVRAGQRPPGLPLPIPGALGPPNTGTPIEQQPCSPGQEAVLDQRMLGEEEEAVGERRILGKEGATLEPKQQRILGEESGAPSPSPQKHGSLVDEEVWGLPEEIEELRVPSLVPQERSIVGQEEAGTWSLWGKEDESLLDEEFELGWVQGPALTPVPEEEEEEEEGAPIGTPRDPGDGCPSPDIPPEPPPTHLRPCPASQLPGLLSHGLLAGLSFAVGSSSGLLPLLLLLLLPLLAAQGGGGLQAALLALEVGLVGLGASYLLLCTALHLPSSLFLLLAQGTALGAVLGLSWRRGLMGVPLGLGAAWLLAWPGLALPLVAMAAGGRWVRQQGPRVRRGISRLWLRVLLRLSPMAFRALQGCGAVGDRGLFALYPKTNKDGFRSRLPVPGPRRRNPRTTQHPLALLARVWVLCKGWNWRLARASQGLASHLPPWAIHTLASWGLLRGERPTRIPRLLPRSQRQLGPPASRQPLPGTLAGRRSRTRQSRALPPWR
As to conditions: at 10 µM.

Assay [11] concerns the target T1, Mitogen-activated protein kinase kinase kinase 7 (Homo sapiens). As to conditions: at 1 µM.
Assay [12] addresses Insulin receptor (Homo sapiens) (UniProt P06213). As to conditions: at 1 µM.

The structures appear in SMILES notation.

Insulin receptor (Homo sapiens), sequence (P06213 28-758 limits assumed): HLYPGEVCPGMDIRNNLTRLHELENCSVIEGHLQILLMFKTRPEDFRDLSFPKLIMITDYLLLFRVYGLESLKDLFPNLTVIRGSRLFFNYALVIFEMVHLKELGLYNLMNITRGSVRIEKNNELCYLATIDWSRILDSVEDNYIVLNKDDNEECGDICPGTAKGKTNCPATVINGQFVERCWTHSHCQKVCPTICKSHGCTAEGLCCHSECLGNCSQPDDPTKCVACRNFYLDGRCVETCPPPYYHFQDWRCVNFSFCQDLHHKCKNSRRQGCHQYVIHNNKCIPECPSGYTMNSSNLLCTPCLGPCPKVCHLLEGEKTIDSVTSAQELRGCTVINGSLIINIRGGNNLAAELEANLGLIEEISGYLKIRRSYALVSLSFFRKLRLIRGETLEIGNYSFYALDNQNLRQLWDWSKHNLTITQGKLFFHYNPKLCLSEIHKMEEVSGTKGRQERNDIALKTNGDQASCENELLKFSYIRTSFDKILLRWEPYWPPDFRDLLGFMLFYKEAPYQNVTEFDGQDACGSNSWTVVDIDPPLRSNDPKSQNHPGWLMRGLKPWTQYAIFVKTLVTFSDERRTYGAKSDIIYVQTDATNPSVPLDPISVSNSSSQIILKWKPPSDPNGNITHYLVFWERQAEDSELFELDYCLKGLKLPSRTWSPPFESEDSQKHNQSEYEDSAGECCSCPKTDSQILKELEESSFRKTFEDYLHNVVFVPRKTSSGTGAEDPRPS
Insulin receptor (Homo sapiens), sequence (P06213 763-1382 limits assumed): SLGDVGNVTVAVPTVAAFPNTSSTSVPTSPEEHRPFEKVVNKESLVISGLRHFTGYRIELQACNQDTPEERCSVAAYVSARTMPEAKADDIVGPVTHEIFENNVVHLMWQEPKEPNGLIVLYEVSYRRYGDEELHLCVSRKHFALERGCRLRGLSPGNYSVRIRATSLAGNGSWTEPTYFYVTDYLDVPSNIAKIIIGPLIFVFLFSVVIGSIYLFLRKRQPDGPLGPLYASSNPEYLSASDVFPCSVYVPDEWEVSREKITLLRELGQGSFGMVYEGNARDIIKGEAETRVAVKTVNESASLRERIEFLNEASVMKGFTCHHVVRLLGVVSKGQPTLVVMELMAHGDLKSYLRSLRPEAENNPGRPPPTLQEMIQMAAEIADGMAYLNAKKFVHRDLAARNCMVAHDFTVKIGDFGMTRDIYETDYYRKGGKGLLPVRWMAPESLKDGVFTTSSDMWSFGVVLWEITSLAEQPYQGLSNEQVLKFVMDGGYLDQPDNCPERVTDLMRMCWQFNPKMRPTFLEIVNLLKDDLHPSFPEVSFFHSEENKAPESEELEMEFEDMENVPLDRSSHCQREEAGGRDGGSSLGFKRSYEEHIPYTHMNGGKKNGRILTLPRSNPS

Take `CCN1/C(=C/C(C)=O)Sc2ccc(OC)cc21`: the residual activity in [1] came to 80%; in [2] it was 75%; in [3], 46%; in [4], 70%; in assay [5] it was 51%.
In the case of `COc1ccc(CNC(=O)Nc2ncc([N+](=O)[O-])s2)cc1`, the residual activity in [1] worked out at 79%; in assay [4] it was 59%; in assay [5], 59%; in [6] it was 111%; in [7], 113%; in [8], 109%. Also, the residual activity in assay [9] was found to be 108%.
In the case of `Nc1nccc(-c2c(-c3ccc(F)cc3)ncn2C2CCNCC2)n1`, the residual activity stood at 79% in assay [1]; 80% in assay [10]; 69% in assay [5]; 120% in assay [6]; 116% in assay [8].
`CCOC(=O)c1c(C)[nH]c(/C=C2\C(=O)Nc3ccccc32)c1C`: the residual activity was 89% in [11]; 98% in assay [1]; 92% in assay [4]; 85% in [5]; 96% in assay [6]; 88% in assay [7]. In assay [12], the residual activity stood at 93%.

The values are drawn from ChEMBL document CHEMBL2218924, “A broad activity screen in support of a chemogenomic map for kinase signalling research and drug discovery” (Biochem J, 2013).
